# Measurements reported in the antibiotic and cytotoxicity screens of Wong et al. (2023).
# Hit rate of the full screen: of about 39,000 compounds, about 1,500 (3.8%) were called active. Many of the other results were omitted from the sample, so actives are more common in it than they were.
# Tested on: HSkMC (human skeletal muscle cells)
# Test: cytotoxicity call (relative viability < 0.9)
# Details: 10 µM
row,SMILES,cytotoxicity call
1,C[C@@H]1CN([C@@H](C)CO)C(=O)c2cc(NC(=O)NC3CCCCC3)ccc2O[C@@H](C)CCCCO[C@H]1CN(C)C(=O)CCC(F)(F)F,inactive
2,COCCNCc1ccc(-c2cc3nccc(Oc4ccc(NC(=S)NC(=O)Cc5ccc(F)cc5)cc4F)c3s2)nc1,active
3,C[C@@H]1CN([C@@H](C)CO)S(=O)(=O)c2ccc(C#CC3(O)CCCC3)cc2O[C@H]1CN(C)C(=O)Nc1ccc(F)cc1,inactive
4,C[C@@H]1CCCCO[C@H](CN(C)CC2CCCCC2)[C@H](C)CN([C@H](C)CO)C(=O)c2cc(NC(=O)Nc3ccc(F)cc3)ccc2O1,active
5,C[C@H]1CN([C@@H](C)CO)C(=O)Cc2cc(NC(=O)Nc3cccc4c3CCCC4)ccc2O[C@H]1CN(C)S(=O)(=O)c1ccc(Oc2ccccc2)cc1,inactive
6,c1ccc(-c2cccs2)cc1,inactive
7,C[C@@H]1CN([C@H](C)CO)C(=O)c2c(c3ccccc3n2C)-c2ccccc2CO[C@@H]1CN(C)Cc1cccc(C(F)(F)F)c1,inactive
8,CC(C)NC(=O)N(C)C[C@@H]1OCCCC[C@@H](C)Oc2ccc(NC(=O)C3CCCCC3)cc2C(=O)N([C@@H](C)CO)C[C@@H]1C,inactive
9,COc1ccc(NC(=O)Nc2ccc3c(c2)CC(=O)N([C@@H](C)CO)C[C@@H](C)[C@H](CN(C)Cc2ccc(-c4ccccc4)cc2)O3)cc1,inactive
10,C[C@@H]1CN([C@@H](C)CO)C(=O)c2cc(NC(=O)Nc3ccc(C(F)(F)F)cc3)ccc2O[C@H]1CN(C)Cc1ccncc1,inactive
11,C[C@@H]1CN([C@H](C)CO)C(=O)Cc2cc(NC(=O)Nc3cccc4ccccc34)ccc2O[C@@H]1CN(C)S(=O)(=O)c1ccc(F)cc1,inactive
12,CCN(CC)[C@H]1CCS(=O)(=O)C1,inactive
13,CC(C)NC(=O)N(C)C[C@@H]1Oc2ccc(NC(=O)CCCN(C)C)cc2CC(=O)N([C@H](C)CO)C[C@@H]1C,inactive
14,C[C@@H]1CCCCO[C@@H](CN(C)CC2CCCCC2)[C@@H](C)CN([C@H](C)CO)C(=O)c2cc(NC(=O)Nc3cccc4ccccc34)ccc2O1,active
15,C[C@@H]1CN([C@H](C)CO)C(=O)c2cc(NC(=O)Nc3ccc(C(F)(F)F)cc3)ccc2O[C@H]1CN(C)S(=O)(=O)c1ccc(F)cc1,active
16,C[C@@H]1CN([C@@H](C)CO)C(=O)Cc2cc(NC(=O)C3CCCCC3)ccc2O[C@H]1CN(C)Cc1ccc(Oc2ccccc2)cc1,inactive
17,CCCCCCCCC(=O)O,inactive
18,C[C@@H]1CCCCO[C@H](CN(C)CC2CC2)[C@H](C)CN([C@@H](C)CO)C(=O)c2cc(NC(=O)Nc3cccc4ccccc34)ccc2O1,inactive
19,C[C@@H]1CN([C@H](C)CO)C(=O)c2cc(C#Cc3ccccc3F)cnc2O[C@@H]1CN(C)C(=O)c1ccc2c(c1)OCO2,inactive
20,Cc1ccc(S(=O)(=O)Nc2ccc3c(c2)CC(=O)N([C@H](C)CO)C[C@@H](C)[C@H](CN(C)Cc2ccc(C(F)(F)F)cc2)O3)cc1,inactive
21,C[C@H]1CN([C@@H](C)CO)C(=O)c2cc(NS(=O)(=O)c3ccc(F)cc3)ccc2O[C@H]1CN(C)S(=O)(=O)c1ccccc1,inactive
22,C[C@@H]1CCCCO[C@@H](CN(C)Cc2ccc(Cl)c(Cl)c2)[C@@H](C)CN([C@H](C)CO)C(=O)c2cc(N(C)C)ccc2O1,inactive
23,CNCC(=O)O,inactive
24,Cc1ccc(S(=O)(=O)N2C[C@@H](O)COC[C@H]3O[C@H](CC(=O)NCc4cccc(C(F)(F)F)c4)CC[C@@H]32)cc1,inactive

row,SMILES,cytotoxicity call
1,C=CCC[C@H](Cc1ccc(F)cc1)C(=O)OC[C@H](Cc1c[nH]c2ccccc12)NC(=O)[C@@H](CC=C)CC(=O)N[C@H](CO)Cc1ccccc1,active
2,C[C@H]1CCCCO[C@@H](CN(C)C(=O)Nc2ccc3c(c2)OCO3)[C@@H](C)CN([C@@H](C)CO)C(=O)c2cc(NC(=O)c3ccccc3)ccc2O1,inactive
3,Cc1noc(C)c1S(=O)(=O)Nc1ccc2c(c1)CC(=O)N([C@@H](C)CO)C[C@@H](C)[C@H](CN(C)C(=O)Nc1ccc3c(c1)OCO3)O2,inactive
4,C[C@H](CO)N1C[C@H](C)[C@@H](CN(C)C(=O)Nc2ccc(F)cc2)Oc2ccc(NC(=O)Cn3cnnn3)cc2CC1=O,inactive
5,C[C@@H]1CN([C@H](C)CO)C(=O)c2cc(-c3cccc(C#N)c3)cnc2O[C@H]1CN(C)C(=O)c1cnccn1,inactive
6,C[C@@H]1CN([C@H](C)CO)C(=O)c2cc(NS(=O)(=O)c3ccc(Cl)cc3)ccc2O[C@@H](C)CCCCO[C@H]1CN(C)Cc1ccc(C(F)(F)F)cc1,active
7,COc1ccc(S(=O)(=O)Nc2ccc3c(c2)C(=O)N([C@H](C)CO)C[C@H](C)[C@H](CN(C)C(=O)NC2CCCCC2)OCCCC[C@H](C)O3)cc1,inactive
8,C[C@H]1CC=CC[C@H](c2cccc(Cl)c2)NC(=O)[C@@H](Cc2ccccc2)N(C)C(=O)c2ccccc2O1,inactive
9,C[C@H](CO)N1C[C@H](C)[C@H](CN(C)C(=O)c2ccccc2)OCCCC[C@H](C)Oc2ccc(NS(=O)(=O)c3ccccc3)cc2C1=O,inactive
10,C[C@H](CO)N1C[C@H](C)[C@@H](CN(C)Cc2ccc(Cl)c(Cl)c2)Oc2ccc(NC(=O)Nc3ccc(F)cc3)cc2CC1=O,active
11,N[C@@H]1CCCN(c2c(Br)cnc3[nH]cc(NC(=O)C4CC4)c23)C1,active
12,C[C@H]1CN([C@@H](C)CO)C(=O)c2cccc(NC(=O)Nc3ccc(C(F)(F)F)cc3)c2O[C@H]1CN(C)CC1CCCCC1,inactive
13,COc1ccc(S(=O)(=O)Nc2ccc3c(c2)C(=O)N([C@@H](C)CO)C[C@@H](C)[C@@H](CN(C)Cc2ccc(-c4ccccc4)cc2)O3)cc1,active
14,C[C@@H]1CCCCO[C@@H](CN(C)S(=O)(=O)c2cccs2)[C@H](C)CN([C@@H](C)CO)C(=O)c2cc(NC(=O)Nc3ccc(F)cc3)ccc2O1,inactive
15,COc1ccc(NC(=O)N(C)C[C@@H]2Oc3ncc(C#CCN(C)C)cc3C(=O)N([C@@H](C)CO)C[C@H]2C)cc1,inactive
16,CN(Cc1ccccn1)C(=O)[C@@]12COC[C@@H]1CN(S(C)(=O)=O)C2,inactive
17,C=C1[N-]O[N+](O)=C1CN(Cc1c(C)no[n+]1[O-])OC(C)=O,inactive
18,C[C@@H]1O[C@@H](O[C@@H]2CC[C@@]3(C)[C@@H](CC[C@]4(C)[C@@H]3CC=C3[C@@H]5CC(C)(C)CC[C@]5(C(=O)O[C@@H]5O[C@H](CO[C@@H]6O[C@H](CO)[C@@H](O)[C@H](O)[C@H]6O)[C@@H](O)[C@H](O)[C@H]5O)CC[C@]34C)[C@]2(C)CO)[C@H](O)[C@H](O[C@@H]2OC[C@@H](O)[C@H](O)[C@H]2O)[C@H]1O,inactive
19,C[C@H](CO)N1C[C@H](C)[C@H](CN(C)CC2CC2)OCCCC[C@H](C)Oc2ccc(NS(=O)(=O)c3ccc(Cl)cc3)cc2C1=O,inactive
20,CC(C)NC(=O)Nc1ccc2c(c1)C(=O)N([C@@H](C)CO)C[C@H](C)[C@H](CN(C)S(=O)(=O)c1cccs1)O2,inactive
21,Cc1ccc(Oc2nnc(-c3cccs3)c3ccccc23)cc1,inactive
22,COc1ccc(NC(=O)N(C)C[C@@H]2Oc3c(NS(C)(=O)=O)cccc3C(=O)N([C@@H](C)CO)C[C@@H]2C)cc1,inactive
23,Cc1ccc(S(=O)(=O)N(C)C[C@H]2Oc3c(NS(=O)(=O)c4c(C)noc4C)cccc3C(=O)N([C@@H](C)CO)C[C@H]2C)cc1,inactive
24,Cc1ccccc1[C@@H](c1ncccc1C)N(C)C(=O)C1CCN(CCOc2ccc3ccccc3c2)CC1,inactive

row,SMILES,cytotoxicity call
1,COc1c(O)cc(O)cc1O,inactive
2,C[C@H](CO)N1C[C@H](C)[C@H](CN(C)C(=O)Nc2ccc3c(c2)OCO3)Oc2c(NC(=O)C3CC3)cccc2C1=O,inactive
3,CCCCCCCCCCCCC[N+](C)(C)Cc1ccccc1,inactive
4,COc1ccc2c3c([nH]c2c1)[C@@H](CO)N(C[C@]13CCN(CC1)Cc1nccs1)C(=O)C1CCOCC1,inactive
5,C[C@H](CO)N1C[C@H](C)[C@H](CN(C)Cc2ccc(-c3ccccc3)cc2)Oc2ccc(NS(=O)(=O)c3ccc(Cl)cc3)cc2CC1=O,inactive
6,C[C@H](CO)N1C[C@H](C)[C@@H](CN(C)Cc2ccc(Cl)c(Cl)c2)Oc2ccc(NC(=O)Nc3ccc(C(F)(F)F)cc3)cc2CC1=O,active
7,C=CCOC(=O)[C@H]1[C@@H]2C(=O)O[C@@H](c3ccccc3)[C@@H](c3ccccc3)N2[C@@H](c2ccc(OCCOC(=O)[C@H]3C[C@H]4C(=O)N[C@@H](Cc5ccccc5)C(=O)N4[C@H]3c3cccc(OCCO)c3)cc2)[C@]12C(=O)Nc1ccc(I)cc12,inactive
8,Cn1nc(-c2ccccn2)nc2c(=O)n(C)c(=O)nc1-2,active
9,COc1cc2nc(N3CCN(C(=O)C4CCCO4)CC3)nc(N)c2cc1OC.Cl (stereo not given),inactive
10,Oc1c(Cl)cc(Cl)c2cccnc12,inactive
11,C[C@H]1CN([C@@H](C)CO)C(=O)c2cccc(NC(=O)CCCCCC(=O)Nc3ccccc3N)c2O[C@@H]1CN(C)Cc1ccccc1,active
12,C[C@H]1CN([C@@H](C)CO)C(=O)c2cccc(NS(=O)(=O)c3ccc(Cl)cc3)c2O[C@@H]1CN(C)Cc1ccc(C(F)(F)F)cc1,inactive
13,CS(=O)(=O)Nc1ccc2c(c1)[C@H]1C[C@H](CC(=O)NCc3ccc(-c4ccccc4)cc3)O[C@H](CO)[C@H]1O2,inactive
14,C[C@@H]1CCCCO[C@H](CN(C)Cc2ccc(Cl)c(Cl)c2)[C@@H](C)CN([C@@H](C)CO)C(=O)c2cc(NS(=O)(=O)c3cn(C)cn3)ccc2O1,inactive
15,Cl.Cl.N=C(NCCCCCCNC(=N)NC(=N)Nc1ccc(Cl)cc1)NC(=N)Nc1ccc(Cl)cc1,active
16,C[C@@H]1CN([C@@H](C)CO)S(=O)(=O)c2ccc(C#C[C@@H](C)O)cc2O[C@H]1CN(C)C(=O)C1CCCCC1,inactive
17,C[C@@H]1CN([C@H](C)CO)C(=O)c2cccc(NC(=O)Nc3ccc(F)cc3)c2O[C@@H]1CN(C)CC1CCCCC1,inactive
18,C[C@@H]1CCCCO[C@@H](CN(C)CC2CC2)[C@H](C)CN([C@@H](C)CO)C(=O)c2cc(NC(=O)Nc3cccc4ccccc34)ccc2O1,inactive
19,COc1ccc2cc(S(=O)(=O)N[C@H](CC(=O)N[C@H](Cc3ccc(CN4[C@H](C)CCC[C@@H]4C)cc3)C(=O)N(C)C(C)C)c3ccc4c(c3)OCO4)ccc2c1,inactive
20,COc1ccc(CN(C)C[C@H]2OCCCC[C@H](C)Oc3ccc(NC(=O)Nc4ccc5c(c4)OCO5)cc3C(=O)N([C@@H](C)CO)C[C@H]2C)cc1,inactive
21,C[C@@H]1CN([C@H](C)CO)C(=O)c2cc(NS(=O)(=O)c3cccs3)ccc2O[C@@H]1CN(C)S(=O)(=O)c1cccs1,inactive
22,CC=Cc1ccc2n(c1=O)C[C@H]1[C@H](CO)[C@@H](C(=O)NC3CCC3)[C@@H]2N1S(=O)(=O)c1cn(C)cn1,inactive
